From PubChem
An excerpt weighted towards active compounds, which were near 19% of everything screened.
VP16 counter: counter-screen for ROR gamma inhibitors: Gal4-VP16 reporter. Drosophila S2 Gal4-VP16 UAS-luciferase, luminescence, 20 h. Potency, µM (doses to about 53.6 µM), most hits filed as inhibitors. 3.5% of 310,000 active. AID 2546;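 further: Gal4-VP16 expression switched on by copper sulfate through the metallothionein promoter; nearly all actives have a fitted effect of over 50% in size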
TDP1 cell CPT: growth inhibition of DT40 Tdp1-/-;hTDP1 cells with camptothecin (screen for TDP1 inhibitors) | chicken DT40 Tdp1-/-;hTDP1 cells + 20 nM CPT, ATP luminescence, 48 h | AID 686979 | Potency, µM (series often up to 46.2 µM), most hits filed as inhibitors | 12% of 420,000 active; further: nearly all actives have a fitted effect of over 55% in size
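Chicken DT40 Tdp1-/- cells stably complemented with human TDP1 were seeded at 400 cells/well in medium containing 20 nM camptothecin, exposed to pin-transferred compounds, and grown at 37 °C for at least 48 hr. Viability was read as ATP luminescence.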
TDP1 block: TDP1 (human) enzyme inhibition; AID 485290; Potency, µM (doses to about 130 µM), most hits filed as inhibitors; recombinant TDP1, AlphaScreen DNA substrate cleavage; 0.28% of 350,000 active; further: nearly all actives have a fitted effect of over 40% in size
Target sequence (Q9NUW8 whole entry, looked up): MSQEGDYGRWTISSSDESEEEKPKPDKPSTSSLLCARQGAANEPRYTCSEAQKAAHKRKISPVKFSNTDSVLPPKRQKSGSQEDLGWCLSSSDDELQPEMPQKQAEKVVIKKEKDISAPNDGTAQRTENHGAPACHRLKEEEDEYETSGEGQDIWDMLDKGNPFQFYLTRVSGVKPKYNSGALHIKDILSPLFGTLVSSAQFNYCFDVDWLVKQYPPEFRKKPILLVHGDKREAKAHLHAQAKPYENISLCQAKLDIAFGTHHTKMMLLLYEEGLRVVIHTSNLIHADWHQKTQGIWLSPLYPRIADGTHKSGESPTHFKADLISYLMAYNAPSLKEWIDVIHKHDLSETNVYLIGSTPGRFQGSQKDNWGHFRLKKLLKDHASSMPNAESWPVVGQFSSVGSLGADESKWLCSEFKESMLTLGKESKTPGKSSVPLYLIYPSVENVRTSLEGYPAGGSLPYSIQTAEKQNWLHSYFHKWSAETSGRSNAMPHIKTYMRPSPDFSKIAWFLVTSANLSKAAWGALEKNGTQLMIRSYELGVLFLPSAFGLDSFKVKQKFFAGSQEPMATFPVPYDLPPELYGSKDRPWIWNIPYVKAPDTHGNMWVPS
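Steps: enzyme plus compound, 15 min RT; add biotin/phosphotyrosine-FITC oligonucleotide (15 nM final), react 5 min; add donor/acceptor beads (10 ug/ml final), 10 min; read AlphaScreen. Tdp1 at 1 nM final.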
TDP1 cell noCPT: qHTS for Inhibitors of human tyrosyl-DNA phosphodiesterase 1 (TDP1): qHTS in cells in absence of CPT | DT40 Tdp1-/- hTDP1 cells, no CPT, ATP luminescence, 48 h | Potency, µM (titrated, usually from 46.2 µM), hits mostly inhibitors | 15% of 420,000 active | AID 686978, 2013; further: nearly all actives have a fitted effect of over 55% in size
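DT40 Tdp1-/-;hTDP1 cells, no CPT (DMSO vehicle only), 400 cells/well; compounds pin-transferred; ≥48 hr, 37 °C; CellTiter-Glo 30 min RT dark, luminescence read.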
RORg inh: blocks mouse ROR gamma transcriptional activity | Drosophila S2 Gal4-RORgamma UAS-luciferase reporter, 20 h | Potency, µM (doses to about 53.6 µM), hits mostly inhibitors | 5.4% of 310,000 active; further: nearly all actives have a fitted effect of over 60% in size
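Luciferase reporter read in Schneider cells carrying Gal4-RORγ (mouse) and UAS-Photinus luciferase; cells given compound 1 h before 700 uM copper sulfate induction, then incubated 20 h at ambient temperature.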
Of the large screens only hits and unclear results are named; the others gave an inactive call. The call rests on the fitted dose curve; in most records, active means well fitted curve in the direction sought with a large enough effect; inconclusive means small, poorly fitted or top-dose-only effect, or another doubt; inactive means no such curve, though single readings can be large; an effect the other way counts as inactive or inconclusive.

O=C1CCCN1CC1CCN(Cc2nc(CC3CC3)no2)CC1	none
Cc1ccc2oc(C(Cl)(Cl)Cl)cc(=O)c2c1	VP16 counter inconclusive, TDP1 cell CPT 4.6µM, TDP1 cell noCPT 5.8µM, RORg inh 5µM
CCOC(=O)C1=C(c2ccccc2)NC(=O)NC1c1cccc(OC)c1OC (centres undefined)	TDP1 cell noCPT inconclusive (no result: VP16 counter, TDP1 block, RORg inh)
COc1ccc(C2C(C(=O)Nc3ccc(Cl)cc3)=C(C)Nc3nc(SCc4cccc(C)c4)nn32)cc1OC (centres undefined)	TDP1 cell CPT inconclusive (no result: VP16 counter, RORg inh)
COc1ccc(-c2cc(=Nc3ccc(C(=O)O)cc3)c3cc(C)ccc3o2)cc1	VP16 counter inconclusive
CC(C)(C)NC(=O)C(c1ccccn1)N(C(=O)c1csnn1)C1CCCC1 (centres undefined)	TDP1 cell noCPT inconclusive (no result: TDP1 block)
O=c1c(C(c2ccc(F)cc2)c2c(O)nc3n(c2=O)CCS3)c(O)nc2n1CCS2	none
NC(=O)c1sc2nccc(Nc3ccccc3)c2c1N	TDP1 cell CPT 10µM, TDP1 cell noCPT 21µM
CC(=O)C1=C(O)C(=O)N(CCC(=O)O)C1c1ccc(Cl)cc1Cl (centres undefined)	none
Cc1ccc(C)c(N(CC(=O)NC2CCCC2)S(=O)(=O)c2ccccc2)c1	TDP1 cell CPT 12µM, TDP1 cell noCPT 8.2µM
Cc1ccccc1NCN1C(=O)C2CCC(C)(C1=O)C2(C)C (centres undefined)	TDP1 cell CPT inconclusive
COc1cccc(-c2ccc(NC(=O)C3CCCN(CCCn4nc(C)cc4C)C3)cc2)c1 (centres undefined)	TDP1 cell CPT 18µM, TDP1 cell noCPT inconclusive, RORg inh inconclusive
Cc1ccc(OCC(=O)Nc2ccccc2C(=O)OCc2cc(=O)n3c(C)csc3n2)cc1	TDP1 cell CPT 16µM, TDP1 cell noCPT 21µM (no result: VP16 counter, RORg inh)
Cc1[nH]nc(C(F)(F)F)c1N=NN1CCOCC1	TDP1 cell CPT 2.6µM, TDP1 cell noCPT 3.3µM (no result: VP16 counter, TDP1 block, RORg inh)
Cc1ccc(S(=O)(=O)N2C[C@@H]3CCCC[C@@H]3[C@@H](C)[C@H]2c2cn(Cc3ccccc3)c3ccccc23)cc1	TDP1 cell CPT 6.51µM, TDP1 cell noCPT 7.31µM (no result: VP16 counter, RORg inh)
O=c1oc2ccccc2cc1-c1csc(Nc2nc3ccc(F)cc3s2)n1	RORg inh inconclusive (no result: TDP1 cell CPT, TDP1 cell noCPT)
O=C(C#Cc1ccccc1)c1ccccc1	TDP1 cell CPT 0.731µM, TDP1 cell noCPT 0.581µM (no result: VP16 counter, TDP1 block, RORg inh)
Cc1cc(Cl)ccc1C(=O)C1CCCN(C(=O)c2cnsn2)C1 (centres undefined)	TDP1 cell CPT inconclusive, TDP1 cell noCPT inconclusive
COc1ccc(C(=O)Nc2ccc(Oc3nc(C)nc4sc(-c5ccccc5)cc34)cc2)cc1OC	TDP1 cell CPT inconclusive, TDP1 cell noCPT inconclusive
COc1cc(=O)n2c(c1C(=O)N(C)Cc1nccs1)CCN(Cc1cccc(F)c1F)CC2	none (no result: VP16 counter, TDP1 block, RORg inh)
COc1cccc(C=O)c1OCCCOc1cccc2cccnc12	TDP1 cell CPT inconclusive, TDP1 cell noCPT 20.6µM
O=C(NCc1cccnc1)c1ccc(COc2ccccc2Cl)o1	TDP1 cell CPT inconclusive, TDP1 cell noCPT 13µM
CCCCN1C(=O)C(=O)N(CC(=O)Nc2sc(C)c(CC)c2C(=O)OCC)C1=O	TDP1 cell CPT inconclusive (no result: VP16 counter, RORg inh)
CCOC(=O)C(C)Sc1nnc2c3ccccc3n(C)c2n1 (centres undefined)	none
CCOC(=O)c1cc(S(=O)(=O)N2CCc3ccccc32)cn1C	TDP1 cell CPT inconclusive, TDP1 cell noCPT 2.31µM
Cc1ccc2cccnc2c1N	none
O=C(Nc1ccc(C(=O)N2CCOCC2)cc1)c1cc(-c2cccnc2)nc2ccc(Cl)cc12	TDP1 cell CPT 1.84µM, TDP1 cell noCPT 2.06µM
C=C(C)c1cccc(C(C)(C)NC(=O)N2CCN(C/C=C/c3ccccc3)CC2)c1	TDP1 cell CPT 23.1µM, TDP1 cell noCPT 23.1µM
O=S(=O)(Nc1cccc(-c2ccc3nncn3n2)c1)c1ccccc1F	none (no result: VP16 counter, RORg inh)
CCCn1c(=O)sc2cc(NC(=O)c3ccccc3OCC)ccc21	TDP1 cell CPT inconclusive, TDP1 cell noCPT inconclusive (no result: VP16 counter, RORg inh)
O=C1CCc2cc(S(=O)(=O)Nc3cccc(Cl)c3)ccc2N1	none (no result: VP16 counter, TDP1 cell CPT, TDP1 cell noCPT, RORg inh)
O=C(CCCSc1nc2ccccc2[nH]1)NC(c1ccccc1)c1ccccc1	TDP1 cell CPT 11.6µM, TDP1 cell noCPT 14.6µM
O=S(=O)(CCc1ccccc1)c1ccccc1	none (no result: TDP1 cell CPT, TDP1 cell noCPT)
